In all, about 97,000 compounds went through this assay and about 450 (0.46%) were called active. The entries come from a sample that favours actives as a whole. Unmarked numbers belong to inactive results. Rule as the data show it: active = activation above about 16%; inactive = the rest.
Molecular target: Sphingosine 1-phosphate receptor 2 (Homo sapiens) (UniProt O95136)
Experiment: activation of human S1P2 receptor – cell-based, primary screen (AID 729);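 also: 0% = vehicle low control and 100% = maximal reference agonist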
Conditions: S1P2-expressing cell line, agonist reporter read-out; at 4.5 µM; hits give high values

Sequence of Sphingosine 1-phosphate receptor 2 (Homo sapiens) (O95136 whole entry, looked up): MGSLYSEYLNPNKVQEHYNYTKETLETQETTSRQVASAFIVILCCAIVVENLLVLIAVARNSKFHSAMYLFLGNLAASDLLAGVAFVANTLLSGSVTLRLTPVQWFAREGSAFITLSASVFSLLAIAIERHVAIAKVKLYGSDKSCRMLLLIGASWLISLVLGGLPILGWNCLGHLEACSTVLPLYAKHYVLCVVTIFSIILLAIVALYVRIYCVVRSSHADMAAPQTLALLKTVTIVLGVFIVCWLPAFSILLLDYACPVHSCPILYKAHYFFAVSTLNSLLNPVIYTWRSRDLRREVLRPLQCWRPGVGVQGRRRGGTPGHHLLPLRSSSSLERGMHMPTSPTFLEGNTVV

Structure (SMILES)	activation
CCOC(=O)c1c(N)n(Cc2ccccc2)c2nc3ccccc3nc12	1.34%
COc1cc(Cn2c(N)c(C(=O)NCc3ccco3)c3nc4ccccc4nc32)cc(OC)c1OC	28.7% (active)
O=c1c2ccccc2nc(-c2ccc(Cl)cc2Cl)n1-c1ccncc1	-3.53%
CCOC(=O)c1c(N)n(CCN2CCOCC2)c2nc3ccccc3nc12	-0.82%
OC(Cn1c2ccccc2c2ccccc21)C[n+]1ccccc1 (stereo not given)	-10.8%

Source: PubChem BioAssay AID729 (The Scripps Research Institute Molecular Screening Center, 2007)
